# Test results taken from PubChem BioAssay (NCATS).
# Records with an inconclusive call do not appear. Active and inactive are the calls of the source. Unless noted, the call rests on the fitted dose curve; in most records, active means well fitted curve in the direction sought with a large enough effect; inconclusive means small, poorly fitted or top-dose-only effect, or another doubt; inactive means no such curve, though single readings can be large; an effect the other way counts as inactive or inconclusive.
# Columns and labels:
# [1] = qHTS profiling of the MIPE4 collection as inhibitors of Plasmodium falciparum (3D7) proliferation (AID 743344; call rule not given here;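 further: scaled between DMSO vehicle wells and 0.29 µM artemisinin as full inhibition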); conditions: P. falciparum 3D7 in erythrocytes, SYBR Green DNA fluorescence, 72 h; at 28.5 µM unless noted
# Summary of the method: (§1)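 Erythrocytes infected with P. falciparum (0.3% parasitemia, 2.5% hematocrit) incubated with compounds 72 h at 37 C, 5% CO2. Lysis with saponin/Triton buffer containing SYBR Green I, overnight at room temperature in the dark; DNA fluorescence (485/535 nm) normalised to 0.29 uM artemisinin and DMSO.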
# [2] = qHTS profiling of the MIPE4 collection as inhibitors of Plasmodium falciparum (DD2) proliferation (AID 743345; call rule not given here); conditions: P. falciparum Dd2 in erythrocytes, SYBR Green DNA, 72 h; at 28.5 µM unless noted
# Summary of the method: as §1
# [3] = qHTS profiling of the MIPE4 collection as inhibitors of Plasmodium falciparum (DD2) proliferation (Rep 2) (AID 743346; call rule not given here); conditions: P. falciparum Dd2 in erythrocytes, SYBR Green DNA, 72 h; at 28.5 µM unless noted
# Summary of the method: as §1
# [4] = qHTS profiling of the MIPE4 collection as inhibitors of Plasmodium falciparum (HB3) proliferation (AID 743347; call rule not given here;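 further: plate controls were DMSO vehicle wells for no effect and artemisinin wells for full effect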); conditions: P. falciparum HB3 in erythrocytes, SYBR Green DNA, 72 h; at 28.5 µM unless noted
# Summary of the method: as §1
# [5] = High-throughput drug toxicity screening in the BPDCN cell line Gen2.2 (AID 1224824; call rule not given here;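 further: cells exposed to compounds for 48 h before reading; 100% = DMSO and 0% = bortezomib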); conditions: Gen2.2 BPDCN cells; at 45.8 µM (top of the series) unless noted
# Summary of the method: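 Readout is ATP luminescence from Gen2.2 cells after two days of drug exposure in serum-containing medium at 37 °C. Values express percent activity, with vehicle defining full signal and 9.2 uM bortezomib defining zero.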
# [6] = qHTS assay for measurement of the activity of small molecule inhibitors on Zika virus induced Caspase-3 activity in human iPSC derived neural progenitor cells (hNPCs) (AID 1224857); further: nearly all actives have a fitted effect of over 65% in size; further: potency means the concentration at half of the fitted maximal effect
# Summary of the method: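 hNPCs seeded 350 cells/well, cultured 16–20 h; compounds added 1 h before ZIKV (2 FFU/cell), 37 C 6 h. Caspase-Glo 3/7 luminescence after 30 min RT; % inhibition from induction scaled to uninfected (0%) and infected (100%) wells.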
# [7] = qHTS assay for measurement of the activity of small molecule inhibitors on Zika virus induced Caspase-3 activity in human astrocytoma cells (AID 1224859);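 further: plate controls were ZIKV-infected untreated cells for no effect and uninfected cells for full effect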
# Summary of the method: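 Luminescence read-out (Caspase-Glo 3/7, 30 min RT) of caspase activity in SNB-19 cells infected 6 h with ZIKV, 2 FFU/cell, after 1 h compound pretreatment; % inhibition from induction normalised to uninfected (0%) and infected (100%) wells.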
# [8] = qHTS Screen of the MIPE 4.0 Collection Against Ewings Sarcoma (RDES) (AID 1259252); further: nearly all actives have a fitted effect of over 35% in size; further: potency means the concentration at half of the fitted maximal effect
# Summary of the method: (§2)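 Here, cells in 5% FBS RPMI were exposed for two days (48 h) to compound dilutions added four hours after plating. ATP-based CellTiter-Glo luminescence measured viability, normalized to vehicle and no-cell blanks.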
# [9] = qHTS Screen of the MIPE 4.0 Collection Against Ewings Sarcoma (TC71) (AID 1259253); further: nearly all actives have a fitted effect of over 40% in size; further: potency means the concentration at half of the fitted maximal effect
# Summary of the method: as §2
# [10] = qHTS Screen of the MIPE 4.0 Collection Against Ewings Sarcoma (EW8) (AID 1259255); further: nearly all actives have a fitted effect of over 35% in size; further: potency means the concentration at half of the fitted maximal effect;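 on viability: 100% = DMSO-treated cells and 0% = medium-only wells without cells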
# Summary of the method: as §2
# [11] = qHTS profiling for inhibitors of Plasmodium falciparum (3D7) proliferation (AID 743322);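 further: infected erythrocytes exposed to compound for 72 h before lysis; 100% = DMSO vehicle wells and 0% = 0.29 µM artemisinin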; conditions: P. falciparum 3D7 proliferation; at 28.7 µM (top of the series)
# Summary of the method: as §1
# [12] = qHTS profiling for inhibitors of Plasmodium falciparum (DD2) proliferation (AID 743323; call rule not given here); conditions: lower = more inhibition; at 28.7 µM (top of the series)
# Summary of the method: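 Parasite DNA quantified by SYBR Green fluorescence (ex 485, em 535 nm) after saponin/Triton lysis and overnight dark incubation. Cultures: 0.3% parasitemia, 2.5% hematocrit, 72 h, 37 C; data scaled between DMSO and 0.29 uM artemisinin.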
# [13] = qHTS profiling for inhibitors of Plasmodium falciparum (HB3) proliferation (AID 743324); conditions: Plasmodium falciparum HB3 blood-stage proliferation; at 28.7 µM (top of the series);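 further: 100% = DMSO vehicle wells and 0% = artemisinin-treated control wells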
# Summary of the method: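 P. falciparum HB3 grown in erythrocytes (0.3% parasitemia, 2.5% hematocrit final) with compound for 72 h at 37 C, 5% CO2. Parasite DNA detected by SYBR Green after saponin/triton lysis overnight; normalized to 0.29 uM artemisinin and DMSO.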
Structure (SMILES),"parasite growth, % of DMSO control [1]","parasite growth remaining, % of DMSO control (lower = more inhibition) [2]","parasite growth, % of control (lower = inhibition) [3] [%]","growth, % of control [4]","cell viability, % of control (lower = more cytotoxic) [5]",Potency [6],Potency [7],Potency [8],Potency [9],Potency [10],remaining parasite growth % (stronger effect = lower value) [11] [%],"activity, percent of control [12] [%]","remaining proliferation (% of control), lower = more inhibition [13] [%]"
FC(F)c1nc2ccccc2n1-c1nc(N2CCOCC2)nc(N2CCOCC2)n1,4.72%,7.94%,8.19,3.1%,9.88%,inactive,inactive,235 nM (active),590 nM (active),,,,
Cn1cnc2c(F)c(Nc3ccc(Br)cc3F)c(C(=O)NOCCO)cc21,,88%,76.8,84.6%,4.85%,inactive,inactive,inactive,inactive,inactive,,,
Cc1ccc([N+](=O)[O-])cc1S(=O)(=O)N(C)N=Cc1cnc2ccc(Br)cn12,5.89%,11.3%,,3.45%,28.8%,inactive,inactive,29.6 nM (active),20.9 nM (active),37.2 nM (active),,,
CN(C)c1ccc2cc(C(=O)N[C@@H](CCCN=C(N)CCl)C(=O)NCc3ccccc3)ccc2c1,5.85%,8.25%,9.19,9.16%,1.99%,20900 nM (active),inactive,833 nM (active),11800 nM (active),,6.68,11.8,-0.673
Cn1cc(C[C@@H](N)C(=O)O)c2ccccc21,103% [at 9.64 µM],82.7% [at 9.64 µM],,98.8% [at 9.64 µM],152% [at 23.2 µM],inactive,inactive,inactive,inactive,inactive,,,
CC(=O)OCC(=O)[C@@]1(O)CC[C@H]2[C@@H]3CCC4=CC(=O)CC[C@]4(C)[C@@H]3C(=O)C[C@@]21C,68.4%,93.2%,122,96.5%,108%,inactive,inactive,inactive,inactive,,,,
c1cc(N[C@@H]2CCNC2)nc(-c2cnc3ccc(-c4cn[nH]c4)cn23)c1,,8.57%,9.64,3.77%,3.68%,,inactive,16600 nM (active),26400 nM (active),16600 nM (active),,,
C[C@H](NC(=O)Cc1cc(F)cc(F)c1)C(=O)N[C@H](C(=O)OC(C)(C)C)c1ccccc1,74.2%,95.2%,79.9,99.7%,89%,,inactive,inactive,inactive,inactive,,,
O=C(C=CC#Cc1cccc(NS(=O)(=O)c2ccccc2)c1)NO,5.45%,7.17%,,4.3%,4.86%,inactive,inactive,1870 nM (active),1320 nM (active),,,,
CC(=O)O[C@H]1C[C@@H]2CC[C@H]3[C@H]4C[C@H]([N+]5(C)CCCCC5)[C@@H](OC(C)=O)[C@@]4(C)CC[C@@H]3[C@@]2(C)C[C@H]1[N+]1(C)CCCCC1,,,,,232%,inactive,inactive,1320 nM (active),1050 nM (active),2640 nM (active),,,
CCOc1cc2ncc(C#N)c(Nc3ccc(OCc4ccccn4)c(Cl)c3)c2cc1NC(=O)C=CCN(C)C,7.93%,7.24%,12.3,2.73%,4.27%,inactive,inactive,118 nM (active),2350 nM (active),6620 nM (active),,,
